According to PubChem BioAssay (NCATS):
Inconclusive results are not listed. A number with no mark means an inactive call. Calls come from the whole dose curve; as a rule, active = well fitted cell-killing curve with a large enough effect; inconclusive = small, poorly fitted or top-dose-only effect; inactive = flat fitted curve, though single readings scatter.

Assay: qHTS assay to identify small molecule inhibitors of chordoma cells - UCH-2 (AID 1259356)
Conditions: UCH-2 chordoma viability, CellTiter-Glo ATP luminescence, 48 h; series mostly up to 46.1 µM; activity change, negative = inhibition: at the top concentration
Source text: NIH Chemical Genomics Center [NCGC]
Chordoma is a rare and slow growing tumor that can occur anywhere along the spine, from the base of the skull to the tailbone. Current treatment options for chordoma is surgery and radiation therapy for those who are not candidates for surgery. But chordomas tend to return in the same location or surrounding areas of the original tumor after surgery and/or radiation. Chemotherapy can slow down the progression of the tumor. As chordoma is slow growing, the general cytotoxic agents that kill fast growing cells are ineffective, and some patients have been reported to respond to molecularly targeted drugs.
NCATS Pharmaceutical Collection (NPC) containing approximately 3000 clinically approved and investigational drugs were used to screen at 15 concentrations in a chordoma cell lines, UCH-2, to identify small molecule compounds that can inhibit chordoma cell growth.
NCGC Assay Protocol Summary:
Human chordoma cell line UCH-2 was dispensed at 800 per well in 4uL of culture medium into white solid bottom 1536-well plates (Corning Life Sciences, Corning, NY) using a Multidrop Combi (Thermo Scientific, Waltham, MA) dispenser. The assay plates were incubated at 37 C and 5% CO2 for an overnight, and then 23nL of compounds dissolved in DMSO and positive control were transferred using a Pintool station (Wako, San Diego, CA). Compound treatment was followed by the addition of 1uL of the combination compounds (1uM Auranofin, 500nM each of Camptothecin, Doxorubicin, Rubitecan, and Topotecan) and assay medium to each well of the assay plates using Flying Reagent Dispenser (FRD, Aurora Discovery, San Diego, CA). The assay plates were incubated at 37 C and 5% CO2 for 48hr. Then 5uL of CellTiter-Glo reagent (Promega Corporation, Madison, WI) was added to each well of the assay plates using FRD. After 30min incubation at room temperature, the luminescence signal was quantified using a ViewLux plate reader (PerkinElmer, Shelton, CT).
% is set by controls: 0 for no effect and ±100 for the full control effect.

Point of comparison: `COc1c(N2C[C@@H]3CCCN[C@H]3C2)c(F)cc2c(=O)c(C(=O)O)cn(C3CC3)c12`, “activity change, negative = inhibition” value 9.31%. Against it:
- CN1c2cc(O)c(N=NC(N)=O)cc2CC1S(=O)(=O)O (centres undefined) — lower, 0.527%
- COC(=O)C[C@](O)(CCCC(C)(C)O)C(=O)O[C@@H]1C(OC)=C[C@]23CCCN2CCc2cc4c(cc2[C@H]13)OCO4 — lower, 2.62%
- Nc1ccn([C@@H]2CS[C@H](CO)O2)c(=O)n1 — lower, 7.47%
- CC1(C)O[C@@H]2C[C@@H]3[C@H]4C[C@@H](F)C5=CC(=O)C=C[C@]5(C)[C@@]4(F)[C@@H](O)C[C@]3(C)[C@]2(C(=O)CO)O1 — lower, 1.67%
- O=c1[nH]c(=O)n(C2CCCO2)cc1F (centres undefined) — lower, -1.22%
- COc1cc(C(=O)NS(=O)(=O)c2ccccc2C)ccc1Cc1cn(C)c2ccc(NC(=O)OC3CCCC3)cc12 — lower, 6.09%
- Cc1nc2ccc(CN(C)c3ccc(C(=O)N[C@@H](CCC(=O)O)C(=O)O)s3)cc2c(=O)[nH]1 — higher, 12.7%
- COC(=O)C1=C(C)NC(C)=C(C(=O)OCCN2CCN(C(c3ccccc3)c3ccccc3)CC2)C1c1cccc([N+](=O)[O-])c1 (centres undefined) — lower, 3.49%
- CC(C)(C)NC(=O)[C@H]1CN(Cc2cccnc2)CCN1C[C@@H](O)C[C@@H](Cc1ccccc1)C(=O)N[C@H]1c2ccccc2C[C@H]1O — higher, 11.1%
- CN[C@H]1CCc2cc(OC)c(OC)c(OC)c2-c2ccc(OC)c(=O)cc21 — lower, -14.8%
- CCC1=C[C@@H]2CN(C1)Cc1c([nH]c3ccccc13)[C@@](C(=O)OC)(c1cc3c(cc1OC)N(C)[C@@H]1[C@@](O)(C(=O)OC)[C@H](OC(C)=O)[C@]4(CC)C=CCN5CC[C@]31[C@@H]54)C2 — lower, -29.6%
- CC=CC1=C(C(=O)O)N2C(=O)[C@H](NC(=O)[C@H](N)c3ccc(O)cc3)[C@@H]2SC1 — lower, 5.67%
- CC[C@H]1CN2CCc3cc(OC)c(OC)cc3[C@H]2C[C@@H]1C[C@@H]1NCCc2cc(OC)c(OC)cc21 — higher, 13.7%
- O=C(O)CO.[NH2-].[NH2-].[Pt+2] — lower, -1.14%
- Nc1ccn([C@@H]2O[C@H](CO)[C@H](O)C2(F)F)c(=O)n1 — lower, 0.443%

Point of comparison: `COc1ccc(CC2c3cc(OC)c(OC)cc3CC[N+]2(C)CCC(=O)OCCCCCOC(=O)CC[N+]2(C)CCc3cc(OC)c(OC)cc3C2Cc2ccc(OC)c(OC)c2)cc1OC` (centres undefined), “activity change, negative = inhibition” value 6.31% [at 20.6 µM]. Against it:
- C[C@H]1C[C@@H]2[C@@H]([C@@H](O)C[C@@]3(C)[C@H]2CC[C@]3(O)C(=O)CO)[C@@]2(C)C=CC(=O)C=C12 — lower, 0.959% [at 20.6 µM]
- Nc1ccc(S(=O)(=O)Nc2ncccn2)cc1 — lower, 5.62% [at 20.6 µM]
